# Article PMC5700166
# Numbering of substitutions follows the chain as printed.
# Key:
# Experiment in all cases: protein-binding microarray (PBM); PBM: ~300 nM protein, 6 mM HEPES pH 7.8, 80 mM KCl, 0.5 mM EDTA, 0.5 mM EGTA, 6% glycerol, 35 ng/ul poly-dIdC, 1% milk, 1 h, room temperature; Ap Aiptasia and Nv Nematostella (sea anemones) / Co Capsaspora / Aq Amphimedon (sponge) / Dm Drosophila / Hu human; RHD is the Rel homology domain; high values mean tight binding
# Conditions in all cases: dsDNA, one strand shown
# GST-Ap-NF-kB RHD = biological target: T1, GST-Ap-NF-kB RHD (Exaiptasia pallida (Aiptasia), UniProt A0A913YAJ5 2-422)
# T1 sequence: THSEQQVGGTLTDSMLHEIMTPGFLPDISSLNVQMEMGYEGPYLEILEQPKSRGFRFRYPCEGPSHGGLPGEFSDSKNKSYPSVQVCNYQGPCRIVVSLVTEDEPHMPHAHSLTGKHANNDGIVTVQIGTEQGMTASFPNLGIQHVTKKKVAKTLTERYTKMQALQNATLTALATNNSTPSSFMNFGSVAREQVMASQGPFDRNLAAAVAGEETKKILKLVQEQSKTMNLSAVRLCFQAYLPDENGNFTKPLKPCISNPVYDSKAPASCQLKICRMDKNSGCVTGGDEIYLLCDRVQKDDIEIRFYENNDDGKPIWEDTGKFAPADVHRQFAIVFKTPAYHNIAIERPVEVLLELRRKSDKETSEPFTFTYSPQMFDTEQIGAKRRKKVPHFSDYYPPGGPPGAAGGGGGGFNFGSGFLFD
# [1] = biological target: T2, GST-Nv-NF-kB (Cys allele) (Nematostella vectensis, UniProt E5G601 2-411)
# T2 sequence: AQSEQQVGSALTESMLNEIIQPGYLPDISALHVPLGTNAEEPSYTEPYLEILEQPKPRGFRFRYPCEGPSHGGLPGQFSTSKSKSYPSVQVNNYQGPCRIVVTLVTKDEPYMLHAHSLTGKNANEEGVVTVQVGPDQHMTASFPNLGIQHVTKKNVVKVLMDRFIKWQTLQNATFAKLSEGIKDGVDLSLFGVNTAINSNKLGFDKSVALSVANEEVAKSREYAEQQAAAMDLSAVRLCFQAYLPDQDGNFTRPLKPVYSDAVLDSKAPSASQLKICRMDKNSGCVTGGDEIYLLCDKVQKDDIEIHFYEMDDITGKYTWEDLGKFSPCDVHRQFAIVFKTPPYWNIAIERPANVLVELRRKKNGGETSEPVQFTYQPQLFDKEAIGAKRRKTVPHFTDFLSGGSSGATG
# [2] = biological target: T3, GST-Nv-NF-kB (Ser allele) (Nematostella vectensis, UniProt A7UNT2 2-411)
# T3 sequence: T2 sequence with Q21R, C66S, S207N, E215Q, V217A, E225K, A268E, D399E
# GST-Co-NF-kB = biological target: T4, GST-Co-NF-kB (Capsaspora owczarzaki, UniProt F1ARL5 200-546)
# T4 sequence: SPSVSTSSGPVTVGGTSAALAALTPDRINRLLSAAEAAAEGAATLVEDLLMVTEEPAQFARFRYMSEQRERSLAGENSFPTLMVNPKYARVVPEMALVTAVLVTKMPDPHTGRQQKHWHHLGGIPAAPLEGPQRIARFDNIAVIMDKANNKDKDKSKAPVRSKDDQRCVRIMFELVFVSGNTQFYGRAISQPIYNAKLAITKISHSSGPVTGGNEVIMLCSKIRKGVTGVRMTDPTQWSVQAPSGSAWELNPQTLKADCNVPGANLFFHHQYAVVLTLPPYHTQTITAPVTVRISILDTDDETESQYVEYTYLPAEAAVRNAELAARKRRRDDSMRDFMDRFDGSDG
# GST-Dm-Relish = biological target: T5, GST-Dm-Relish (Drosophila melanogaster, UniProt Q94527 99-473)
# T5 sequence: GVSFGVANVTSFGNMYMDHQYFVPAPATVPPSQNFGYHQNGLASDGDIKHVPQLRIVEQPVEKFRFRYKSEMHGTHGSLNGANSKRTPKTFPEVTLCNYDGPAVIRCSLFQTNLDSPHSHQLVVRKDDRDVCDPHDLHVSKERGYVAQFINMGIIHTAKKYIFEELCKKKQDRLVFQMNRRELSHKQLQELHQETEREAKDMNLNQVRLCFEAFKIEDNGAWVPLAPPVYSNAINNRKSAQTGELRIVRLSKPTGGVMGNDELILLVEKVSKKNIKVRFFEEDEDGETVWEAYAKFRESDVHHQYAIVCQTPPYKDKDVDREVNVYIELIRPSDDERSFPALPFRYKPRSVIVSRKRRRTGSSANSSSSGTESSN
# GST-Aq-NF-kB = biological target: T6, GST-Aq-NF-kB (Amphimedon queenslandica, UniProt A9Y5G7 2-389)
# T6 sequence: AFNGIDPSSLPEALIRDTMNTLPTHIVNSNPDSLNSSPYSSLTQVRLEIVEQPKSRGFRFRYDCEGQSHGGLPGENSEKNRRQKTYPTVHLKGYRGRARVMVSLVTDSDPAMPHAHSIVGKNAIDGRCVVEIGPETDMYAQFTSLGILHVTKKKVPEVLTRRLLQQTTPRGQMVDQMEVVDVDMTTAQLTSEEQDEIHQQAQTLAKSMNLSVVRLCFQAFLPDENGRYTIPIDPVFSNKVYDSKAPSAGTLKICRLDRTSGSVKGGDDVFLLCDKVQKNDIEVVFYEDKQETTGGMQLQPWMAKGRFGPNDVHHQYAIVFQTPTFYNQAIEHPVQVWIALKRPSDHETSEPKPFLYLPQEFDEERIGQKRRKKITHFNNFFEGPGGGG
# GST-Hu-p50 = GST-Hu-p50 (Homo sapiens, UniProt P19838 7-356)
# GST-Hu-p50, sequence (P19838 7-356): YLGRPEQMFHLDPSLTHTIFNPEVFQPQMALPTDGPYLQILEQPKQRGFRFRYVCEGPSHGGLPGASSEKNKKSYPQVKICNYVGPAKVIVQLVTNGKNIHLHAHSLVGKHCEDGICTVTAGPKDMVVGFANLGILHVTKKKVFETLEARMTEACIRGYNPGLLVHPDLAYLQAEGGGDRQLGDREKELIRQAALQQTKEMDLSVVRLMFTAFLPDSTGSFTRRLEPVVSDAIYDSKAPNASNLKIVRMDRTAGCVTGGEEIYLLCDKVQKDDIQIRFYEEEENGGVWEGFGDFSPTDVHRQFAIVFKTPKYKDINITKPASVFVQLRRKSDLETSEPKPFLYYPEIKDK
Sequence,binding signal (GST-Ap-NF-kB RHD),binding signal [1],binding signal [2],binding signal (GST-Co-NF-kB),binding signal (GST-Dm-Relish),binding signal (GST-Aq-NF-kB),binding signal (GST-Hu-p50)
CCGATTAACATCAAAATAGTCCCTGATGTTAATCGGGTCTTGATTCGCTTGACGCTGCTG,7.45 z-score,7.77 z-score,7.5 z-score,2.01 z-score,4.37 z-score,6.34 z-score,5.5 z-score
CCGATTAACATCACCCTTTTCCCTGATGTTAATCGGGTCTTGATTCGCTTGACGCTGCTG,2.88 z-score,3.25 z-score,5.61 z-score,4.6 z-score,1.52 z-score,2.91 z-score,2.59 z-score
CCGATTAACATCAGGGAAGTACCTGATGTTAATCGGGTCTTGATTCGCTTGACGCTGCTG,6.67 z-score,7.36 z-score,8.68 z-score,1.93 z-score,9.88 z-score,7.45 z-score,5.92 z-score
CCGATTAACATCAGGGTTCCCCATGATGTTAATCGGGTCTTGATTCGCTTGACGCTGCTG,6.72 z-score,5.05 z-score,5.17 z-score,5.37 z-score,7.85 z-score,4.21 z-score,3.83 z-score
CCGATTAACATCAAGGGGAAAACTGATGTTAATCGGGTCTTGATTCGCTTGACGCTGCTG,7.51 z-score,8.85 z-score,11 z-score,8 z-score,5.32 z-score,6.55 z-score,6.9 z-score
CCGATTAACATCAGGGGAAGAACTGATGTTAATCGGGTCTTGATTCGCTTGACGCTGCTG,4.9 z-score,5.96 z-score,6.48 z-score,6.9 z-score,9.56 z-score,5.61 z-score,4.93 z-score
CCGATTAACATCAAAAATTCCCTTGATGTTAATCGGGTCTTGATTCGCTTGACGCTGCTG,6.05 z-score,9.28 z-score,8.71 z-score,4.19 z-score,7.19 z-score,7.62 z-score,6.22 z-score
CCGATTAACATCAGGGGGAACCCTGATGTTAATCGGGTCTTGATTCGCTTGACGCTGCTG,8.64 z-score,7.75 z-score,7.25 z-score,8.49 z-score,9.93 z-score,8.13 z-score,6.39 z-score
CCGATTAACATCAAAAATCCCGGTGATGTTAATCGGGTCTTGATTCGCTTGACGCTGCTG,4.77 z-score,4.4 z-score,4.06 z-score,2.98 z-score,8.52 z-score,5.12 z-score,3.94 z-score
CCGATTAACATCAGAGTTCCCCCTGATGTTAATCGGGTCTTGATTCGCTTGACGCTGCTG,7.64 z-score,7.87 z-score,8.12 z-score,8.96 z-score,7 z-score,6.05 z-score,6.39 z-score
CCGATTAACATCATGGGGGGAAATGATGTTAATCGGGTCTTGATTCGCTTGACGCTGCTG,6.36 z-score,6.46 z-score,7.43 z-score,9.84 z-score,4.25 z-score,5.5 z-score,6.02 z-score
CCGATTAACATCAACAAAATCCCTGATGTTAATCGGGTCTTGATTCGCTTGACGCTGCTG,3.4 z-score,3.64 z-score,3.66 z-score,1.89 z-score,6.66 z-score,3.47 z-score,2.65 z-score
CCGATTAACATCAAAAATTTCCCTGATGTTAATCGGGTCTTGATTCGCTTGACGCTGCTG,5.61 z-score,8.92 z-score,8.77 z-score,5.47 z-score,6.05 z-score,7.58 z-score,5.67 z-score
CCGATTAACATCAGGGGAATCTATGATGTTAATCGGGTCTTGATTCGCTTGACGCTGCTG,8.26 z-score,8.91 z-score,10.6 z-score,7.29 z-score,5.84 z-score,5.95 z-score,6.51 z-score
CCGATTAACATCACGGATTCCCCTGATGTTAATCGGGTCTTGATTCGCTTGACGCTGCTG,8.74 z-score,9.07 z-score,9.24 z-score,6.61 z-score,8.89 z-score,6.68 z-score,6.26 z-score
CCGATTAACATCACAGATTCCCCTGATGTTAATCGGGTCTTGATTCGCTTGACGCTGCTG,7.65 z-score,9.02 z-score,10.7 z-score,7.14 z-score,6.17 z-score,5.96 z-score,6.28 z-score
CCGATTAACATCAGGGGGTTCTATGATGTTAATCGGGTCTTGATTCGCTTGACGCTGCTG,7.12 z-score,5.57 z-score,6.75 z-score,2.36 z-score,6.97 z-score,5.33 z-score,5.89 z-score
CCGATTAACATCAGGATTCCCCATGATGTTAATCGGGTCTTGATTCGCTTGACGCTGCTG,9.56 z-score,9.44 z-score,8.33 z-score,6.71 z-score,8.76 z-score,6.46 z-score,5.89 z-score
CCGATTAACATCAGGGGAAGATATGATGTTAATCGGGTCTTGATTCGCTTGACGCTGCTG,6.06 z-score,6.63 z-score,7.91 z-score,8.77 z-score,4.01 z-score,6.09 z-score,5.33 z-score
CCGATTAACATCAAATCCCCCCATGATGTTAATCGGGTCTTGATTCGCTTGACGCTGCTG,7.89 z-score,6.31 z-score,6.65 z-score,7.39 z-score,7.66 z-score,6.36 z-score,6.55 z-score
CCGATTAACATCACCCAATTCCCTGATGTTAATCGGGTCTTGATTCGCTTGACGCTGCTG,3.33 z-score,3.63 z-score,4.42 z-score,2.69 z-score,1.62 z-score,2.94 z-score,2.81 z-score
CCGATTAACATCAAGGGGGATATTGATGTTAATCGGGTCTTGATTCGCTTGACGCTGCTG,5.89 z-score,6.77 z-score,7.37 z-score,5.64 z-score,5.23 z-score,6.15 z-score,6.33 z-score
CCGATTAACATCAGGGGGGAACCTGATGTTAATCGGGTCTTGATTCGCTTGACGCTGCTG,7.52 z-score,5.48 z-score,6.89 z-score,8.57 z-score,5.48 z-score,6.03 z-score,6.02 z-score
CCGATTAACATCAAAAAACCCCTTGATGTTAATCGGGTCTTGATTCGCTTGACGCTGCTG,8.1 z-score,8.78 z-score,7.86 z-score,2.05 z-score,8.96 z-score,8 z-score,7.64 z-score
